Hits are enriched below; roughly 10% of the tested compounds scored in any of these assays.
aGal spleen mod: alpha-galactosidase A (human) modulation | human spleen homogenate, 4MU-alpha-Gal fluorescence, 40 min | Potency, µM (doses to about 80 µM), inactives show at the top dose activity change, negative = inhibition, hits mostly inhibitors | AID 2107 | P06280 | 240,000 compounds, 0.008% hits;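 note: potency is the fitted concentration of half-maximal effect; 0% = enzyme with vehicle and -100% = no enzyme basal signal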
Target sequence (P06280 32-429 limits assumed): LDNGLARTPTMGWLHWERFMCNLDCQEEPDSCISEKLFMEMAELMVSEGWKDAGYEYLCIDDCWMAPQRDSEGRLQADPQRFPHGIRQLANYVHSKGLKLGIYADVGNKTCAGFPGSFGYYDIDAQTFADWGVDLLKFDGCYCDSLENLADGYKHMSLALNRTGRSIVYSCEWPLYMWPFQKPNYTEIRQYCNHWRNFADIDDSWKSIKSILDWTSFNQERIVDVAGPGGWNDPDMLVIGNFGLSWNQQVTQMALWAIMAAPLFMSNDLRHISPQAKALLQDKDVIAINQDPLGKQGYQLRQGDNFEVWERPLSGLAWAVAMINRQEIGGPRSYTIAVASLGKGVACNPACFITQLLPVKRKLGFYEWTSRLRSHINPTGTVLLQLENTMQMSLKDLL
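Spleen homogenate 1 ug + cpd (titration) + 4-MU-alpha-D-galactopyranoside 1 mM; 37C 40 min; 50 mM citrate/phosphate pH 5.0, 0.01% Tween-20; stop pH 10; fluorescence 365/440; AC50 via Hill.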
GLA inh pH 4.5: blocks human alpha-galactosidase A at pH 4.5 | P06280 | purified enzyme, 4-MU-alpha-Gal fluorescence, pH 4.5 | activity change, negative = inhibition, % at 105 µM | 230,000 tested, under 10 active | AID 1467;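 note: 0% = full activity with enzyme and -100% = basal without enzyme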
PNC assembly inh: blocks assembly of the perinucleolar compartment. PC3M PTB-GFP, PNC prevalence imaging, 16 h; active compounds read low. activity change (PNC), negative = inhibition, % at 10 µM. 140,000 compounds, 3.1% hits. AID 2417;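 active = readout at or below -70, meaning at least 70% loss of cells showing the perinucleolar compartment, a nuclear body marking cancer cells; inconclusive = readout between -30 and a set limit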;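 note: plate controls were DMSO wells for no effect and camptothecin positive control wells for full effect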
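Read-out is percentage of cells bearing a perinucleolar compartment, from automated 20x imaging of fixed, Hoechst-stained PC3M PTB-GFP cells. Cells were seeded 4 h, then exposed 16 h to compound (23 nl of library stock) in duplicate plates.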
12-hLO inh: 12-hLO (ALOX12) enzyme inhibition. P18054. purified 12-hLO, xylenol orange hydroperoxide absorbance. Potency, µM (series often up to 57.1 µM), for inactives: top-dose activity change, negative = inhibition, hits mostly inhibitors. 150,000 compounds, 0.12% hits; note: potency is the fitted concentration of half-maximal effect; nearly all actives have a fitted effect of over 55% in size
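Purified human 12hLO (150 nM final) was preincubated with compounds for 15 min at room temperature in 25 mM Hepes pH 7.0, 0.01% Triton X-100, then reacted with 40 uM arachidonic acid for 30 min. Hydroperoxide was detected with ferrous iron/xylenol orange.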
ALDH1A1 block: blocks purified human ALDH1A1 activity. Potency, µM (doses to about 75.3 µM), for inactives: at the highest dose activity, negative = inhibition, most hits filed as inhibitors. 220,000 compounds, 7.3% hits. P00352. AID 1030. Purified ALDH1A1, NADH fluorescence, propionaldehyde substrate; active = well fitted inhibition curve with a large enough effect, not every such curve was filed as active; inconclusive = small, poorly fitted or top-dose-only effect, or another doubt; inactive = no such curve, though single readings can be large or run the other way;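 note: potency is the fitted concentration of half-maximal effect; plate controls were no enzyme wells and a reference inhibitor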
HPGD block: inhibitors of human 15-hydroxyprostaglandin dehydrogenase (HPGD); purified HPGD, NADH fluorescence kinetic, PGE2 substrate; Potency, µM, inactives show at the highest dose activity change, negative = inhibition, usual class: inhibitors; 150,000 compounds, 4.3% hits; AID 894; active = well fitted inhibition curve with a large enough effect, not every such curve was filed as active; inconclusive = small, poorly fitted or top-dose-only effect, or another doubt; inactive = no such curve, though single readings can be large or run the other way; note: potency is the fitted concentration of half-maximal effect
Target sequence (P15428 whole entry, looked up): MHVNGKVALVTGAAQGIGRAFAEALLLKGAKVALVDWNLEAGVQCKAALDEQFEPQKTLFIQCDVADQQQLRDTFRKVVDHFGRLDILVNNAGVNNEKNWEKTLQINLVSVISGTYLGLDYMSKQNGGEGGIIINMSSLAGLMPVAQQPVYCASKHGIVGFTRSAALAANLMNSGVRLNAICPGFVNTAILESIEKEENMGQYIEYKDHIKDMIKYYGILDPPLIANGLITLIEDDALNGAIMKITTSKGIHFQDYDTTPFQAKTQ
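NADH formation kinetics: reaction with 30 uM PGE2 and 1 mM NAD+ (final), 20 nM enzyme, Tris-HCl pH 8 with Tween 20, after 15 min compound preincubation at room temperature. Fluorescence change, last versus first of five reads.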
* = called active by the depositor; ? = inconclusive; . = no result given; ! = not confirmed by another sample; [ ] = dose if it differs, or a comment. Unless noted, calls come from the whole dose curve; as a rule, active = well fitted curve in the direction sought with a large enough effect; inconclusive = small, poorly fitted or top-dose-only effect, or another doubt; inactive = no such curve, though single readings can be large; an effect the other way counts as inactive or inconclusive. Unless noted, % is set by controls: 0 for no effect and ±100 for the full control effect.

SMILES	aGal spleen mod	GLA inh pH 4.5	PNC assembly inh	12-hLO inh	ALDH1A1 block	HPGD block
CN1CCN(c2ccc(Cl)cc2N)CC1	-4.8%	0.9	.	.	10.3%	.
O=Cc1cn(Cc2cccc(F)c2)c2ccccc12	0.0%	-3.1	6.4	-2.4%	0.562µM*	-4.1%
CC1=CC(c2ccccc2)NC(=S)N1 (configuration not stated)	21.9%	2.4	131.4	-10.3%	7.08µM*	12.6µM*
CCCn1c(C)cc(C=O)c1C	7.0%	-13.2	.	.	7.08µM*	.
CC1CCN(C(=O)CCl)CC1	-6.8%	-5.4	-24.2	-1.2%	0.355µM*	3.6%
C[C@@H]1O[C@@H](O[C@H]2C[C@@H](O)[C@]3(CO)[C@@H]4[C@@H](O)C[C@]5(C)[C@H]([C@@H]6COC(=O)C6)CC[C@@]5(O)[C@H]4CC[C@@]3(O)C2)[C@H](O)[C@H](O)[C@@H]1O	.	.	.	-4.5%	.	.
CC(C)CCON=O	1.0%	.	.	-1.1%	?	-6.3%
O=C(Cl)C(Cl)(Cl)Cl	-5.5%	.	.	2.4%	-5.2%	-1.9%
Cc1onc(-c2c(Cl)cccc2Cl)c1C(=O)Nc1ccc2c(C(F)(F)F)cc(=O)oc2c1	1.0%	4.9	.	.	.	.
COc1ccc(C(=O)C2CCCN(C3CSCCSC3)C2)c(C)c1 (configuration not stated)	-4.2%	2.0	.	.	14.1µM*	.
O=C(Nc1ccc(OC(=O)N2CCCC2)cc1)N1CCOCC1	-2.7%	-15.0	-100.0*	-13.2%	3.6%	-9.3%
O=c1[nH]c(=O)n(Cc2ccco2)c(O)c1C=NCc1cccs1	-11.2%	2.5	3.0	-18.8%	?	-16.1%
CC(C)CON=O	4.3%	.	.	1.6%	31.6µM*	-0.9%
O=C(c1ccco1)c1cn(Cc2ccc(Cl)cc2)c2ccccc12	8.4%	4.3	-29.6	-8.9%	4.1%	-14.7%
Cc1ccc(C(=O)C2CN3CCC2CC3)cc1 (configuration not stated)	-7.5%	-4.7	-27.5	7.4%	28.2µM*	-9.5%
O=C(Cc1ccc(Cl)c(Cl)c1)N1CCCCC1CN1CCCC1 (configuration not stated)	2.5%	0.5	.	.	-1.2%	-9.0%
Nn1cnnc1	1.8%	.	.	-3.4%	12.1%	-6.8%
Cc1ccc(C)c(Cn2c(C(=O)O)c(C=O)c3ccccc32)c1	3.9%	3.8[21.1 µM]	.	.	18.9µM*	.
O=C1C=CC(=O)C(Cl)=C1	4.2%	-0.3	.	?	1.78µM*	1µM*
Cc1ccc(OCC(=O)NCCN2CCN(C(=O)COc3ccc(C)cc3)CC2)cc1	0.5%	-2.5	-106.5*	0.0%	?	-2.5%
CN(C)C(=O)Oc1ccc(Cl)c2ccccc12	0.4%	-7.3	?	-1.9%	-3.4%	-14.6%
CC(=NCCN(C)C)c1c(O)n(Cc2ccccc2)c(=O)[nH]c1=O	0.3%	-3.7	.	.	.	.
COC(=O)[C@@H]1c2cc3c(c(O)c2[C@@H](O)C[C@]1(C)O)C(=O)c1c(O)cc2c(c1C3=O)O[C@H]1O[C@@]2(C)[C@@H](O)[C@H](N(C)C)[C@H]1O	.	.	.	-0.5%[11.4 µM]	?	?
NNc1nncn1N	.	.	.	-3.4%[11.4 µM]	-8.4%[13.5 µM]	-11.2%
Cc1ccc(Cl)cc1N1CCN(CCN)CC1	5.7%	1.4	0.2	7.2%	28.2µM*	9.4%
SMILES	aGal spleen mod	GLA inh pH 4.5	PNC assembly inh	12-hLO inh	ALDH1A1 block	HPGD block
CC(=NCCCO)c1c(O)n(Cc2ccccc2)c(=O)[nH]c1=O	3.8%	1.4	?	0.7%	?	?
NC(N)=Nc1ccc2[nH]c3c(c2c1)C[C@]1(O)[C@@H]2Cc4ccc(O)c5c4[C@]1(CCN2CC1CC1)[C@@H]3O5	-13.3%	2.0	.	-1.9%	25.1µM*	-13.9%
COC1=CC(=O)O[C@@H](/C=C/c2ccccc2)C1	-2.7%	.	.	1.9%	12.6µM*	-9.5%
CN1CC[C@@]2(c3cccc(O)c3)Cc3nc4ccccc4cc3C[C@H]2C1	-11.3%	-5.9	.	3.1%	-1.7%	-7.7%
CCCCCC1CC(CC#CCN2CCOCC2)C(=O)O1 (configuration not stated)	-27.0%	6.4	?	-0.2%	6.31µM*	-0.3%
CCOC(=O)C1=C(N)Oc2ccccc2C12C(=O)N(CC(=O)OC)C(CC(=O)OC)=C2C(=O)OC (configuration not stated)	2.8%	0.3	10.5	1.4%	1.26µM*	-1.8%
NNC(=O)c1nn(-c2ccccc2)cc1O	-16.8%	-5.2	.	.	?	.
Cc1cccc(N2C(=O)/C(=C/c3ccc(CN(CCC#N)S(C)(=O)=O)o3)C(=O)NC2=S)c1	3.1%	-2.9	48.2	?	20µM*	22.4µM*
C[N+]1(C)C2CCC1CC(OC(=O)c1ccco1)C2 (configuration not stated)	-5.9%	-2.8	.	.	.	.
CC(C)(C)n1cccc1/C=C1\C(=O)NC(=O)N(c2ccccc2)C1=O	1.4%	3.0	-9.7	2.8%	1.41µM*	1.6%
C=C(C)c1ccccc1	-2.7%	.	.	-1.0%	7.0%	-1.0%
COC1=CC(=O)O[C@H](/C=C/c2ccc3c(c2)OCO3)C1	-11.6%	.	.	.	.	.
[CH3][Hg][Cl]	-2.8%	.	.	-0.8%	0.708µM*	?
C/C(CC(=O)N1CCN(C=O)CC1)=N\NC(=O)c1cccc([N+](=O)[O-])c1	-2.9%	0.9	.	.	25.1µM*	.
COc1ccc(/C=C/C(=O)c2c(O)n(CCC3=CCCCC3)c(=O)[nH]c2=O)cc1	5.3%	4.0	-24.8	-1.7%	?	-8.4%
CS(=O)(=O)O[C@H]1CN2CCC1CC2	.	.	.	-4.1%[11.4 µM]	-0.8%[13.5 µM]	-0.6%
CCCCC/C=C\C=C\[C@H](CCCCCCCC(=O)O)OO	-6.7%	-4.6	.	2.2%	2.2%	-1.8%
CN(C)c1ccc2c(c1)N=C(c1ccco1)OP2(=S)N1CCOCC1 (configuration not stated)	7.5%	4.9	22.7	-5.8%	8.91µM*	17.8µM*
N=C(N)SCc1ccc(Cl)c2ccccc12 (tested in a mixture with another compound)	.	.	.	-0.6%[11.4 µM]	-0.7%[13.5 µM]	4.47µM*!

Assay outcomes as filed in PubChem BioAssay.
